Measurements as given in PubChem BioAssay AID1159580 (chemical genetic matrix, 2015).
Several values for one entry are separate records, joined by “and”; a condition that tells them apart may be missing. Equal entries are not always repeated. In all, about 5,500 compounds went through this assay and about 2,000 (36%) were called active. Roughly 18% stayed inconclusive and do not appear here. Cut-off read from the data, not from the text of the source: active = normalized growth mostly below about 0.91 (no sharp cut-off); inconclusive = no clear call, values can overlap the other calls; inactive = mostly above about 0.92. The list shows a part of the results.

Assay: chemical genetic growth profiling, strain panel (AID 1159580);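 note: tested at 20 µM; growth read once vehicle control cultures reached saturation at 30 °C; 1 = growth at the plate median or of vehicle wells; lower values mean less growth of the strain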
Details: growth OD

Measured: normalized growth

CC(CN1c2ccccc2Sc2ccccc21)N(C)C (configuration not stated)
active: S. cerevisiae deletion strains, locus YLL001W, strain dnm1, stronger effect = lower value 0.879 | S. cerevisiae deletion strains, locus YLR342W, strain FKS1, stronger effect = lower value 0.844 | S. cerevisiae deletion strains, locus YOR001W, strain rrp6, stronger effect = lower value 0.889 | S. cerevisiae deletion strains, locus YPL051W, strain arl3, stronger effect = lower value 0.863 | S. cerevisiae deletion strains, locus YPL078C, strain atp4, stronger effect = lower value 0.838
inactive: S. cerevisiae deletion strains, locus YKL009W, strain mrt4, stronger effect = lower value 0.924 | S. cerevisiae deletion strains, locus YKL068W, stronger effect = lower value 0.982 | S. cerevisiae deletion strains, locus YKL085W, strain MDH1 (second series), stronger effect = lower value 0.965 | S. cerevisiae deletion strains, locus YKL085W, strain MDH1, stronger effect = lower value 0.965 | S. cerevisiae deletion strains, locus YKL160W, strain elf1, stronger effect = lower value 0.913 | S. cerevisiae deletion strains, locus YKL190W, strain CNB1, stronger effect = lower value 0.995 | S. cerevisiae deletion strains, locus YKR001C, strain vps1, stronger effect = lower value 0.968 | S. cerevisiae deletion strains, locus YKR026C, strain gcn3, stronger effect = lower value 0.972 | S. cerevisiae deletion strains, locus YKR091W, strain srl3, stronger effect = lower value 0.983 | S. cerevisiae deletion strains, locus YLL026W, stronger effect = lower value 0.943 | S. cerevisiae deletion strains, locus YLL041C, strain sdh2, stronger effect = lower value 0.982 | S. cerevisiae deletion strains, locus YLR027C, strain aat2, stronger effect = lower value 0.932 | S. cerevisiae deletion strains, locus YLR039C, strain RIC1, stronger effect = lower value 1.23 | S. cerevisiae deletion strains, locus YLR058C, strain SHM2, stronger effect = lower value 0.957 | S. cerevisiae deletion strains, locus YLR102C, strain apc9, stronger effect = lower value 0.981 | S. cerevisiae deletion strains, locus YLR113W, strain HOG1, stronger effect = lower value 1.03 | S. cerevisiae deletion strains, locus YLR221C, strain rsa3, stronger effect = lower value 0.969 | S. cerevisiae deletion strains, locus YLR258W, strain gsy2, stronger effect = lower value 0.974 | S. cerevisiae deletion strains, locus YLR262C, strain YPT6 (second series), stronger effect = lower value 1.07 | S. cerevisiae deletion strains, locus YLR262C, strain YPT6, stronger effect = lower value 1.34 | S. cerevisiae deletion strains, locus YLR268W, strain sec22, stronger effect = lower value 0.947 | S. cerevisiae deletion strains, locus YLR320W, strain mms22, stronger effect = lower value 0.944 | S. cerevisiae deletion strains, locus YLR330W, strain CHS5, stronger effect = lower value 0.993 | S. cerevisiae deletion strains, locus YLR342W, strain FKS1 (second series), stronger effect = lower value 0.928 | S. cerevisiae deletion strains, locus YLR357W, strain rsc2, stronger effect = lower value 0.99 | S. cerevisiae deletion strains, locus YLR370C, strain arc18, stronger effect = lower value 0.938 | S. cerevisiae deletion strains, locus YLR371W, strain rom2, stronger effect = lower value 0.962 | S. cerevisiae deletion strains, locus YLR384C, strain iki3, stronger effect = lower value 0.968 | S. cerevisiae deletion strains, locus YLR418C, strain cdc73, stronger effect = lower value 0.955 | S. cerevisiae deletion strains, locus YML016C, strain PPZ1, stronger effect = lower value 0.985 | S. cerevisiae deletion strains, locus YML032C, strain rad52, stronger effect = lower value 0.908 | S. cerevisiae deletion strains, locus YML120C, strain ndi1, stronger effect = lower value 0.921 | S. cerevisiae deletion strains, locus YML124C, strain tub3, stronger effect = lower value 0.983 | S. cerevisiae deletion strains, locus YMR058W, strain fet3, stronger effect = lower value 0.94 | S. cerevisiae deletion strains, locus YMR078C, strain ctf18, stronger effect = lower value 0.98 | S. cerevisiae deletion strains, locus YMR125W, strain sto1, stronger effect = lower value 0.988 | S. cerevisiae deletion strains, locus YMR129W, stronger effect = lower value 0.97 | S. cerevisiae deletion strains, locus YMR205C, strain PFK2, stronger effect = lower value 0.968 | S. cerevisiae deletion strains, locus YMR223W, strain ubp8, stronger effect = lower value 0.992 | S. cerevisiae deletion strains, locus YMR231W, strain pep5, stronger effect = lower value 0.983 | S. cerevisiae deletion strains, locus YMR263W, strain SAP30, stronger effect = lower value 0.999 | S. cerevisiae deletion strains, locus YMR307W, strain GAS1, stronger effect = lower value 1.12 | S. cerevisiae deletion strains, locus YNL067W, strain RPL9B, stronger effect = lower value 0.924 | S. cerevisiae deletion strains, locus YNL071W, strain lat1, stronger effect = lower value 0.969 | S. cerevisiae deletion strains, locus YNL128W, strain TEP1, stronger effect = lower value 1.02 | S. cerevisiae deletion strains, locus YNL175C, strain NOP13, stronger effect = lower value 1.01 | S. cerevisiae deletion strains, locus YNL183C, strain NPR1, stronger effect = lower value 0.964 | S. cerevisiae deletion strains, locus YNL197C, strain WHI3, stronger effect = lower value 1.01 | S. cerevisiae deletion strains, locus YNL209W, strain ssb2, stronger effect = lower value 0.962 | S. cerevisiae deletion strains, locus YNL224C, strain SQS1, stronger effect = lower value 1.01 | S. cerevisiae deletion strains, locus YNL233W, strain BNI4, stronger effect = lower value 0.925 | S. cerevisiae deletion strains, locus YNL248C, strain rpa49, stronger effect = lower value 0.971 | S. cerevisiae deletion strains, locus YNL250W, strain rad50, stronger effect = lower value 0.958 | S. cerevisiae deletion strains, locus YNL271C, strain bni1, stronger effect = lower value 0.973 | S. cerevisiae deletion strains, locus YNL298W, strain CLA4, stronger effect = lower value 0.978 | S. cerevisiae deletion strains, locus YNL307C, strain MCK1, stronger effect = lower value 0.958 | S. cerevisiae deletion strains, locus YNL322C, strain KRE1 (second series), stronger effect = lower value 0.976 | S. cerevisiae deletion strains, locus YNR049C, strain mso1, stronger effect = lower value 0.977 | S. cerevisiae deletion strains, locus YNR052C, strain pop2, stronger effect = lower value 0.976 | S. cerevisiae deletion strains, locus YOL006C, strain TOP1, stronger effect = lower value 0.79 | S. cerevisiae deletion strains, locus YOL012C, strain htz1 1.06 | S. cerevisiae deletion strains, locus YOL147C, strain pex11, stronger effect = lower value 0.976 | S. cerevisiae deletion strains, locus YOR061W, strain CKA2, stronger effect = lower value 0.955 | S. cerevisiae deletion strains, locus YOR069W, strain VPS5, stronger effect = lower value 0.986 | S. cerevisiae deletion strains, locus YOR070C, strain gyp1, stronger effect = lower value 0.965 | S. cerevisiae deletion strains, locus YOR080W, strain dia2, stronger effect = lower value 0.963 | S. cerevisiae deletion strains, locus YOR083W, strain WHI5 (second series), stronger effect = lower value 1.02 | S. cerevisiae deletion strains, locus YOR083W, strain WHI5, stronger effect = lower value 0.898 | S. cerevisiae deletion strains, locus YOR106W, strain vam3, stronger effect = lower value 0.884 | S. cerevisiae deletion strains, locus YOR136W, strain idh2, stronger effect = lower value 0.968 | S. cerevisiae deletion strains, locus YOR144C, strain elg1, stronger effect = lower value 0.989 | S. cerevisiae deletion strains, locus YOR184W, strain ser1, stronger effect = lower value 1.01 | S. cerevisiae deletion strains, locus YOR231W, strain MKK1, stronger effect = lower value 1.01 | S. cerevisiae deletion strains, locus YOR265W, strain rbl2, stronger effect = lower value 0.955 | S. cerevisiae deletion strains, locus YOR270C, strain vph1, stronger effect = lower value 0.998 | S. cerevisiae deletion strains, locus YOR290C, strain snf2, stronger effect = lower value 0.96 | S. cerevisiae deletion strains, locus YOR316C, strain cot1, stronger effect = lower value 0.97 | S. cerevisiae deletion strains, locus YPL106C, strain sse1, stronger effect = lower value 0.929 | S. cerevisiae deletion strains, locus YPL240C, strain hsp82, stronger effect = lower value 0.965 | S. cerevisiae deletion strains, locus YPL241C, strain CIN2, stronger effect = lower value 0.989 and 0.995 | S. cerevisiae deletion strains, locus YPL256C, strain CLN2, stronger effect = lower value 1.07 | S. cerevisiae deletion strains, locus YPR119W, strain clb2, stronger effect = lower value 0.971 | S. cerevisiae deletion strains, locus YPR141C, strain kar3, stronger effect = lower value 0.976 | S. cerevisiae deletion strains, locus YPR163C, strain tif3, stronger effect = lower value 0.928 | S. cerevisiae deletion strains, locus YPR167C, strain met16, stronger effect = lower value 0.97 | S. cerevisiae deletion strains, strain wtn01, stronger effect = lower value 0.957 | S. cerevisiae strains, strain wild type, stronger effect = lower value 0.975
